Compounds with a hit are over-represented: about 2.8% of the library has one in this group of screens.
PAFAH2 inh: PAFAH2 (human) inhibition; recombinant PAFAH2, FP-rhodamine activity probe, fluorescence polarization; AID 492956; inhibition, % at 3.39 µM; Q99487; 340,000 tested, 0.99% active;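 active means inhibition above the mean over all tested compounds plus 3 SD, cut at about 30% in these data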;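 further: inhibitors block probe labeling of enzyme so polarization drops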
Fam108B counter: counter-screen for RBBP9 inhibitors: inhibitors of mouse Fam108B; recombinant Fam108B, FP-Rh probe fluorescence polarization; inhibition, % at 9.51 µM; 300,000 tested, 0.33% active; AID 1947;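 active means inhibition above the screen mean inhibition plus 3 SD, computed separately per campaign, cut at about 18% in these data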;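 further: inhibitors lower polarization as less probe binds the enzyme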
pPAFAH inh: pPAFAH (human) enzyme inhibition; recombinant pPAFAH, FP-rhodamine probe fluorescence polarization; inhibition, % at 3.39 µM; 330,000 tested, 1.5% active; AID 463082;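 active means inhibition above the mean inhibition across the screen plus 3 SD, cut at about 25% in these data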;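 further: inhibitors block binding of the rhodamine activity-based probe so polarization drops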
Target sequence (Q13093 whole entry, looked up): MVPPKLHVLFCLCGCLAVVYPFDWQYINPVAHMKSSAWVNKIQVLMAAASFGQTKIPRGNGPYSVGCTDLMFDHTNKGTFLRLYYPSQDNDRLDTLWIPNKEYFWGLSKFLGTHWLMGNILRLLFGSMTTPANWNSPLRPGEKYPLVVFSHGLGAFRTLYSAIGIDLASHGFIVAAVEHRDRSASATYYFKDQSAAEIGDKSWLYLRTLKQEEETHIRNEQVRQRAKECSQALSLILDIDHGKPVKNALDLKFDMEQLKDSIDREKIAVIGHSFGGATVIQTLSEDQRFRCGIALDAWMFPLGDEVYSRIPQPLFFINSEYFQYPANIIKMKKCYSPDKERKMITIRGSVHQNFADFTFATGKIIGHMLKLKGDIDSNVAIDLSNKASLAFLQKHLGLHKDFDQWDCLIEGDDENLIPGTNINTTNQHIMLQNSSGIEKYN
PME-1 inh: PME-1 (human) inhibition | inhibition, % at 5.9 µM | recombinant PME-1, FP-Rh probe fluorescence polarization | 320,000 tested, 0.53% active | AID 2130 | Q9Y570;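 active means inhibition above the campaign mean of all compounds plus 3 SD, cut at about 26% in these data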;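 further: competitive labeling of PME-1 active site by serine hydrolase directed probe; inhibitors block probe labeling so polarization falls and inhibition rises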
PAFAH1B3 FP inh: blocks human PAF acetylhydrolase 1B catalytic subunit 3; recombinant PAFAH1B3, FP-rhodamine probe, fluorescence polarization; inhibition, % at 3.39 µM; 340,000 tested, 0.28% active; AID 492972;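 active means inhibition above the screen-wide average of all tested compounds plus 3 SD, cut at about 25% in these data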
PAFAH1B2 inh: PAFAH1B2 (human) inhibition; inhibition, % at 3.39 µM; recombinant PAFAH1B2, FP-rhodamine activity probe, fluorescence polarization; P68402; 340,000 tested, 1.2% active;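 active means inhibition above the mean of all tested compounds plus 3 SD, cut at about 24% in these data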
Numbers stand for hits; n = inactive; x = no result shown.

SMILES	PAFAH2 inh	Fam108B counter	pPAFAH inh	PME-1 inh	PAFAH1B3 FP inh	PAFAH1B2 inh
COc1ccc(/C(C)=C2/SC(=S)N(CCC(=O)O)C2=O)cc1	n	n	n	27	n	n
CC1(OC(=O)c2ccc(Cl)nc2)C(=O)C=C2C=C3CCCN3C=C2C1=O (stereo not drawn)	n	n	n	n	n	n
O=C(O)CCc1nc(-c2ccccc2Cl)no1	n	n	n	n	n	n
O=C(CCCN1C(=O)/C(=C\c2ccco2)SC1=S)Nc1ccc2ccccc2c1	n	n	28	n	n	n
CC1(C)C(=O)N(c2ccccc2)C1c1ccccc1O (stereo not drawn)	n	n	n	n	n	52
COc1ccc(CCNC(=O)COC(=O)COc2ccc(Cl)cc2)cc1OC	n	n	n	n	n	n
CCCc1nnc(NC(=O)c2cn(CC)c3cc(N4CCN(C)CC4)c(F)cc3c2=O)s1	x	n	n	n	x	x
CC(NC(=O)CCc1c[nH]c2ccccc12)c1ccccc1 (stereo not drawn)	n	n	n	n	n	n
CCOC(=O)C1CCN(C(=O)COC(=O)C23CC4CC(CC(C4)C2)C3)CC1	n	x	n	x	n	n
COc1ccccc1C(=O)OCC(=O)NC(=O)NC1CCCCC1	n	x	x	x	n	n
O=S(=O)(c1ccc(Cl)cc1)N1CCCC(C(F)(F)F)C1 (stereo not drawn)	n	n	n	n	n	30
CC(=NNc1nc2ccccc2s1)c1ccncn1	n	x	x	x	n	n
[O-][n+]1cccc2c(Br)cc(Br)c(O)c21	n	n	34	n	n	n
CCn1c(CNC(=O)c2ccccc2OC)nnc1SCC(=O)c1ccc(F)cc1	n	n	n	n	n	n
N#Cc1nc(COc2cccc(Cl)c2)oc1NCc1ccncc1	n	n	n	n	n	n
CCn1nc(NS(=O)(=O)c2ccc([N+](=O)[O-])cc2)c2cc3cccc(C)c3nc21	n	n	27.7	n	n	n
CCN(CC)CCCn1c2c(c(SCC(=O)Nc3cccc(C)c3C)nc1=O)CCC2	n	n	n	n	n	n
COC(=O)c1cccc(NC(=O)c2nn(C(C)C)c(=O)c3ccccc23)c1	n	n	25	n	n	n
Cc1ccc(S(=O)(=O)N(C)C)cc1NC(=O)CCNC(=O)c1ccco1	n	n	n	n	n	n
CCN(CC)S(=O)(=O)c1cccc(C(=O)N/N=C/c2ccc(O)c(O)c2O)c1	n	n	30	n	n	n
O=C(NCCCNc1ccc(C(F)(F)F)cc1[N+](=O)[O-])c1ccc(Cl)cc1	n	n	n	n	n	29
CN(C(=O)COC(=O)/C=C/c1ccccc1[N+](=O)[O-])c1ccccc1	n	n	n	n	n	n
O=C(COC(=O)Cc1ccc(Br)cc1)NC1CCCCC1	n	n	30	n	n	n
O=C1CC(=O)NC(SCC(=O)Nc2ccccc2[N+](=O)[O-])=N1	n	n	n	n	n	n
CC(Oc1ccc(Cl)cc1)c1ccnn1S(=O)(=O)c1ccccc1 (stereo not drawn)	n	n	n	n	n	51
SMILES	PAFAH2 inh	Fam108B counter	pPAFAH inh	PME-1 inh	PAFAH1B3 FP inh	PAFAH1B2 inh
Cc1ccc(C(=O)NCCNC(=O)COc2ccccc2Cl)cn1	n	n	n	n	n	n
CC(=O)Nc1cccc(NC(=O)COC(=O)C2CC3CCCC(C2)C3=O)c1 (stereo not drawn)	n	n	n	n	n	n
COc1ccc(OCc2cccc(C(=O)Nn3cc([N+](=O)[O-])cn3)c2)cc1	n	n	n	n	n	29
O=C(CSc1ccc2nnc(-c3cccnc3)n2n1)Nc1ccc(F)cc1F	n	n	n	n	n	n
CCOC(=O)CSc1ncc(-c2ccc([N+](=O)[O-])cc2)[nH]1	n	n	31	n	n	n
O=C(Nc1cc(S(=O)(=O)Nc2ccc(Cl)cc2)ccc1O)c1ccc(S(=O)(=O)N2CCCCCC2)cc1	n	n	30	n	n	n
COc1cccc(/C=C/C(=O)OCC(=O)NC(=O)NC2CCCC2)c1	n	x	n	n	n	n
COc1ccc([C@@H]2CC=C(C(=O)O)[C@H](c3cccc(Cl)c3)N2S(=O)(=O)c2ccc(C)cc2)cc1OC	n	n	n	n	n	n
C[C@H](NS(=O)(=O)OCC(Cl)(Cl)Cl)C1CC1c1ccccc1 (stereo partly drawn)	n	n	26	n	n	32
Cc1onc(-c2ccccc2)c1C(=O)Nc1sc2c(c1C#N)CCC2	n	n	27	n	n	n
CCOc1cccc(/C=C/c2ccc3cccc(O)c3n2)c1O	n	n	n	36	n	n
CN1C[C@@H]2[C@@H]3C(=O)N(Cc4ccccc4)C(=O)[C@@H]3[C@](Cc3ccccc3)(C1=O)N2C(=O)c1ccc(F)cc1	n	x	x	x	n	n
CCCCC1=CC2=CC(=O)C(C)(OC(=O)c3cnc4ccccc4n3)C(=O)C2=CO1 (stereo not drawn)	x	19	57	31	x	x
O=C(CNS(=O)(=O)c1ccc2ccccc2c1)OCc1csc(-c2ccccc2)n1	n	n	n	n	n	28
CCN(CC(=O)Nc1ccc(NC(C)=O)cc1)Cc1c(O)ccc2cc(Br)ccc12	n	n	n	n	n	68
COc1ccccc1-n1cnc2cc(NS(=O)(=O)c3ccc(Br)cc3)ccc21	n	n	n	n	n	25
Cc1cc(C)c(S(C)(=O)=O)c(Oc2cccc(C(F)(F)F)c2)n1	n	n	n	n	n	n
O=C(COC(=O)Cc1ccc(Br)cc1)NCC1CCCCC1	n	n	31	n	n	n
CC1C/C(=C/c2ccco2)C(=O)/C(=C/c2ccco2)C1 (stereo not drawn)	x	n	48	n	x	x
O=C(c1ccccc1)c1coc2c1C(=O)c1ccccc1C2=O	48	n	n	n	29	n
S=C(NCCc1ccc(Cl)cc1)NC1CCCCC1	n	n	n	n	n	34
COc1cc(/C=C/C(=O)OCC(=O)NCc2ccco2)cc(OC)c1OC	n	n	n	n	n	n
O=C(c1ccccc1)N1CCN(C(=O)c2nn3c(C(F)(F)F)cc(-c4ccco4)nc3c2Br)CC1	n	n	34	n	n	n
COc1ccc(C2CC(c3cccc(F)c3)=NN2c2ccc(S(N)(=O)=O)cc2)cc1 (stereo not drawn)	n	x	n	x	n	n
NC(=O)c1ccsc1NC(=O)COC(=O)/C=C/c1ccccc1[N+](=O)[O-]	n	x	n	x	n	n
O=C(O)CCCN1C(=O)/C(=C\c2ccco2)SC1=S	n	x	x	x	n	n
CCOc1cc(/C=C2\C(=O)N(c3cccc(C(=O)O)c3)N=C2C(F)(F)F)ccc1OCC(=O)Nc1ccccc1OC	x	n	36.7	n	x	x
O=C(NCCc1ccc(Cl)cc1)C1CCC(=O)N(C2CCCCCC2)C1 (stereo not drawn)	n	n	n	n	n	n
CCOc1ccc(CN(C)CC(=O)Nc2cccc(S(=O)(=O)N(C)c3ccccc3)c2)cc1	n	n	28	n	n	n

Source: PubChem
